# High-throughput results deposited in PubChem by National Center for Advancing Translational Sciences (NCATS).
# TGFb inhibitor: TGF-b pathway inhibition; HepG2 CAGA-GFP TGF-b/SMAD3 reporter, GFP fluorescence, 18 h; TGF-beta stimulated, 500 pg/mL final; Potency, µM (titrated, usually from 46.1 µM), without a hit: at the highest dose activity, negative = inhibition, usual class: inhibitors; actives 1.2% (n = 410,000); also: % is scaled to controls: 0 for no effect and ±100 for the full control effect; nearly all actives have a fitted effect of over 65% in size
#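 Using HEPG2 CAGA-GFP reporter cells at 1000 cells/well, we pinned test compounds, stimulated with recombinant TGF-beta (500 pg/mL final) and measured total well GFP after 18 h.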
# RORgamma inh: inhibitors of mouse ROR gamma transcriptional activity | actives 5.4% (n = 310,000) | Drosophila S2 Gal4-RORgamma UAS-luciferase reporter, 20 h | AID 2551 | Potency, µM (highest dose often 53.6 µM), for the others: at the top dose activity change, negative = inhibition, most hits filed as inhibitors; also: % is scaled to controls: 0 for no effect and ±100 for the full control effect; nearly all actives have a fitted effect of over 60% in size
# Target sequence (P51450 whole entry, looked up, the tested form may be a part): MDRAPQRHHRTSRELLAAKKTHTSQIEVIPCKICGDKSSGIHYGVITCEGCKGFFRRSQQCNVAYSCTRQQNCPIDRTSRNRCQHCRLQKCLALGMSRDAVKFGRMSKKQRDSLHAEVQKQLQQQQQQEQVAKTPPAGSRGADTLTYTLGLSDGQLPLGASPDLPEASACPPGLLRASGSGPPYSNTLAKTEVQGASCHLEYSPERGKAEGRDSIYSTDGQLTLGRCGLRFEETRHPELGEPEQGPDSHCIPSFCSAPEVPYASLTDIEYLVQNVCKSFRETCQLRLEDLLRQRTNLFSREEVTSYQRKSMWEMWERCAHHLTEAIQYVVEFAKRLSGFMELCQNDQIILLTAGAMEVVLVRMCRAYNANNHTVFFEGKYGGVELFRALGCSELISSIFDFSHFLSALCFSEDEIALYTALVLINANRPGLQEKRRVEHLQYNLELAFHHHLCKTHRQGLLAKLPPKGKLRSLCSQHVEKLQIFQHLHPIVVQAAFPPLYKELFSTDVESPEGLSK
#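 Read-out: Photinus luciferase luminescence; inhibitors lower reporter signal. Insect Schneider cells with Gal4-ROR gamma fusion under metallothionein promoter, UAS reporter; 700 uM final copper sulfate induction, 20 hr, ambient temperature.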
# VP16 counter: Gal4-VP16 reporter inhibition counter-screen; Potency, µM (series often up to 53.6 µM), without a hit: at the highest dose activity, negative = inhibition, most hits filed as inhibitors; AID 2546; Drosophila S2 Gal4-VP16 UAS-luciferase, luminescence, 20 h; actives 3.5% (n = 310,000);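 also: Gal4-VP16 expression switched on by copper sulfate through the metallothionein promoter; % is scaled to controls: 0 for no effect and ±100 for the full control effect; nearly all actives have a fitted effect of over 50% in size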
# ATXN2 expr inh: ATXN2 expression inhibition. HEK-293 ATXN2-luciferase reporter, luminescence, 24 h. Potency, µM (highest dose often 57 µM), for the others: at the highest dose activity change, negative = inhibition, usual class: inhibitors. actives 0.72% (n = 360,000). AID 1745845; also: % is scaled to controls: 0 for no effect and ±100 for the full control effect; nearly all actives have a fitted effect of over 55% in size
#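 ATXN2-luciferase reporter cells (luciferase flanked by upstream and downstream ATXN2 gene portions) were treated 24 h at 37 °C with compounds at up to 57 uM. SteadyGlo luminescence gave expression; GF-AFC fluorescence gave viability.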
# ATXN viability: viability counter-screen for ATXN expression inhibitors; S2 cells (HEK-293 line with an ATXN2-luciferase reporter) viability, CellTiter-Fluor protease fluorescence, 24 h; Potency, µM (titrated, usually from 56.7 µM), usual class: cytotoxic; actives 0.49% (n = 400,000); AID 651635; also: nearly all actives have a fitted effect of over 40% in size
# HepG2 viability: counter-screen for TGF-b inhibitors: cytotoxicity in HepG2 cells | Potency, µM (titrated, usually from 46.1 µM), inactives show at the top dose activity change, negative = cytotoxicity, hits mostly cytotoxic | HepG2 CAGA-GFP viability, ATP luminescence, 18 h | actives 0.76% (n = 410,000)
#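 HepG2 CAGA-GFP cells (1000/well, DMEM with 1% FBS) received compound, then TGF-beta at 500 pg/mL final, and were incubated 18 hours at 37 degrees C. Viability was read by CellTiter-Glo luminescence. Media-only wells were set as complete cell-killing and DMSO as no toxicity.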
# An asterisk follows results filed as active; i = inactive; ? = inconclusive; . = no result given; [ ] = another dose, or the depositor's remark. The list is not random: actives were taken first. Their share in the collection is about 6.1%. Calls follow the shape of the dose curve; as a rule, active = well fitted curve in the direction sought with a large enough effect; inconclusive = small, poorly fitted or top-dose-only effect, or another doubt; inactive = no such curve, though single readings can be large; an effect the other way counts as inactive or inconclusive. Potency is read from the fitted curve at half-maximal effect.
SMILES,TGFb inhibitor,RORgamma inh,VP16 counter,ATXN2 expr inh,ATXN viability,HepG2 viability
O=C(CN1CCCCCCC1)N/N=C/c1ccc([N+](=O)[O-])o1,13µM*,?,?,-20%,i,20µM*
Cc1ccc2sc(NC(=O)CSc3nc(C)cc(C)c3C#N)nc2c1,-14%,0.71µM*,?,5%,i,-65%
COc1cccc(CNC(=O)c2sc3ncccc3c2-n2c(C)ccc2C)c1OC,?,.,.,?,?,-88%
Cc1cc(C)c2c(=O)cc(C(=O)Nc3sc4c(c3C(=O)NCc3ccccc3)CCCC4)oc2c1,-3%,.,.,.,.,0%
O=C(NC1CCCc2c1cnn2-c1ccccc1F)c1ccncc1 (stereo not given),-3%,.,.,.,i,-29%
COc1ccc(N/N=C(\C#N)C(=N)N2CCCCC2)cc1,0%,-11%,-16%,.,?,5%
Cc1ccc(NC(=S)NCC23C=CC(O2)C2C(=O)N(c4ccc(C)cc4)C(=O)C23)cc1 (stereo not given),?,?,14µM*,7%,i,-23%
COc1ccc(C2CC(=O)N(Cc3ccc(F)cc3)c3ccccc3S2)cc1OC (stereo not given),-1%,.,.,9%,i,3%
Cc1cccc(NC(=O)c2cc3ccccc3o2)c1,-10%,22%,6.3µM*,99%,i,-20%
CCc1ccccc1-n1nnc(-c2nc(-c3ccccc3F)no2)c1C,-4%,.,.,55%,i,0%
COc1cccc(CC(=O)NCc2ccc3c(c2)CCN3C(C)=O)c1,-2%,.,.,.,.,-19%
CC(C)NC(=S)N/N=C/c1sc(N2CCCCC2)nc1-c1cccs1,-6%,1.4µM*,?,62%,i,0%
CCCCN(CC)CCCn1cnc2c([nH]c3ccc(Cl)cc32)c1=O,27%,.,.,-20%,i,-21%
C/C(=N\NC(=O)C1CC1)c1ccccc1Br,-1%,?,10µM*,12%,i,3%
S=C1NC2(CCCCC2)NN1c1ccccc1,0%,?,2%,-25%,i,-1%
Cc1cc(Cl)ccc1NC(=O)CCC(=O)N/N=C/c1cc([N+](=O)[O-])ccc1O,-20%,?,-2%,-3%[11.3 µM],i,-3%
C/C(CC(=O)N1CCN(C=O)CC1)=N\NC(=O)c1ccc(Cl)cc1,-1%,?,11µM*,-6%,i,-10%
[O-]/C(=C(\C(=S)Nc1ccc(Cl)cc1)[n+]1ccccc1)c1ccc(OC(F)F)cc1,?,5µM*,-2%,-29%,?,-6%
O=C(CSc1nnc(-c2cccnc2)n1Cc1ccco1)N1c2ccccc2Sc2ccccc21,-11%,13µM*,?,-12%,i,-1%
CCN(CC)c1ccc(NC(=O)C(NS(=O)(=O)c2cccs2)C(C)C)c(C)c1 (stereo not given),4%,.,.,9%,i,-22%
FC(F)Oc1ccc(NC(=S)NCc2ccccc2)cc1Cl,?,14µM*,?,?,i,-49%
CCCCCCC1CC(=O)NC(=S)N1 (stereo not given),-3%,8.9µM*,?,7%,?,-2%
C[n+]1ccn(CC(=O)c2cccs2)c1,2%,10µM*,-6%,-2%,i,0%
C/C(=N\Nc1nc2ccccc2[nH]1)c1ccccn1,.,2.5µM*,-70%,.,.,.
CC(=S)/C=C1\Sc2ccccc2N1C,?,5µM*,10µM*,7%,i,-20%
SMILES,TGFb inhibitor,RORgamma inh,VP16 counter,ATXN2 expr inh,ATXN viability,HepG2 viability
CC1=NN(c2nc(-c3ccc(C)cc3)cs2)C(=O)C1N=Nc1ccccc1O (stereo not given),-26%,3%,3%,?,i,-17%
Cc1ccccc1Cn1c(CN2CCC(C(=O)NCCN(C)C)CC2)cc2ccccc21,13µM*,.,.,.,.,10µM*
O=C(Nc1ccccc1)c1cc(C2CCCN(C(=O)C3CC3)C2)on1 (stereo not given),1%,.,.,10µM*,i,8.9µM*
Oc1ccccc1C1CC(c2cccs2)=NC(c2cccc(Br)c2)N1 (stereo not given),20µM*,?,?,51%,i,-61%
COc1ccc(-n2cc(C(=O)Nc3ccccc3C#N)c3ccccc3c2=O)cc1,-30%,.,.,.,.,-24%
CCc1nnc(N/N=C/c2ccccc2Cl)n1N,11µM*,?,?,10%,i,13µM*
CC(C)(C)c1ccc2c(c1)OC(C(=O)N/N=C\c1ccncc1)CO2 (stereo not given),-12%,27%,?,-19%,.,20µM*
COc1ccccc1Cc1c(-c2ccc(C)cc2)nc2ccc(Cl)cn12,-47%,.,.,45%,?,0%
COc1cccc(CNC(=O)c2ccc3c(c2)nc2n3CCCCC2)c1OC,.,.,.,.,.,-10%
COc1ccc2ccccc2c1/C=N/NC(=O)c1ccc(C)nc1,-10%,?,2%,.,i,-15%
CNc1ccc(/C=C2\C=Cc3ccccc32)cc1Br,?,.,.,.,.,-26%
CCOc1ccccc1CNC(=O)c1cnc2sc(N3CCC(C)CC3)nn2c1=O,-12%,.,.,9%,i,-11%
Cn1c(=O)c2c(nc(Oc3ccccc3Cl)n2Cc2ccc(C#N)cc2)n(C)c1=O,12%,.,.,1%,i,0%
C[C@@H]1CN([C@@H](C)CO)C(=O)Cc2cc(NS(=O)(=O)c3ccccc3)ccc2O[C@H]1CN(C)Cc1ccncc1,?,.,.,5%,i,-18%
Cc1ccc(C(=O)O/N=C(\N)c2ccccn2)cc1,-6%,8.9µM*,13µM*,13µM*,i,-40%
CCOC(=O)c1ccc(NC(=S)Nc2ccccc2)cc1,2%,?,-13%,-9%[11.3 µM],i,24%
COc1ccc(Cl)cc1C(=O)NNC(=S)NC(=O)c1cc(-c2ccccc2)nc2ccccc12,22%,14%,?,-10%,i,-30%
COc1cc(NC(=O)c2ccc(C)cc2C)ccc1NC(=O)c1cc2ccccc2o1,-7%,1.6µM*,?,23%,i,-33%
CC(C)(C)NC[C@H](O)CSc1nc(-c2ccc(C(N)=O)s2)cs1,.,23%,-4%,.,.,.
Cc1ccc(NC(=S)/C(C#N)=C2/Nc3ccccc3S2)cc1,20µM*,.,.,.,i,-38%
